The nature of experiment [1]: Caspase-3/7 induction in CHO-K1 cells by small molecules, qHTS cell viability counter screen (AID 1346979). Further: nearly all actives have a fitted effect of over 35% in size. Further: potency means the concentration at half of the fitted maximal effect. The method, boiled down:
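To flag cytotoxic compounds, treated CHO-K1 wild-type cells were given CellTiter-Fluor at 16hr and read fluorescently after 1hr at 37C; the caspase-3/7 luminescence was measured in these same wells.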

Experiment [2] in a line: Caspase-3/7 induction in CHO-K1 cells by small molecules, qHTS assay (AID 1346980). Further: on the % scale 0 is the no-effect control and ±100 the full control effect; nearly all actives have a fitted effect of over 15% in size. The method, boiled down: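 Luminescent Caspase-Glo 3/7 read (30min, room temperature) quantified apoptosis induction. Cells were wild-type CHO-K1, treated with compound for 17hr at 37 C and 5% CO2.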
The nature of experiment [3]: Caspase-3/7 induction in HepG2 cells by small molecules, qHTS cell viability counter screen (AID 1346981). Further: series mostly up to about 92 µM; on the % scale 0 is the no-effect control and ±100 the full control effect; nearly all actives have a fitted effect of over 30% in size. The method, boiled down: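 Viability determined by CellTiter-Fluor fluorescence in HepG2 wells also used for the luminescent Caspase-Glo 3/7 read. Compounds were present for 16 hr at 37 C, 5% CO2 before reagent addition.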
In experiment [4] the target is Nuclear receptor subfamily 1 group I member 2 (Homo sapiens) (UniProt O75469). The experiment can be described thus: Human pregnane X receptor (PXR) small molecule agonists, qHTS assay (AID 1346982). Further: nearly all actives have a fitted effect of over 35% in size. Further: potency means the concentration at half of the fitted maximal effect. On activation: on the % scale 0 is the no-effect control and ±100 the full control effect. The method, boiled down:
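Compound-induced hPXR transactivation of a CYP3A4 luciferase reporter was scored in HepG2 PXR-Luc cells over 24 hr at 37 C, 5% CO2, by luminescence.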

Experiment [5] has as its target Cytochrome P450 2D6 (Homo sapiens) (UniProt P10635). The experiment can be described thus: Cytochrome P450 Family 2 Subfamily D Member 6 (CYP2D6) small molecule antagonists: luciferase reporter qHTS assay (AID 1671196). Further: nearly all actives have a fitted effect of over 50% in size. Further: potency means the concentration at half of the fitted maximal effect. The method, boiled down:
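Each well received CYP2D6 with its proluciferin substrate and chemical, sat 10 min, then got NADPH regeneration solution for 1 h at room temperature. Luminescence in RLU served as the activity measure.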

In experiment [6] the target is Cytochrome P450 2C19 (Homo sapiens) (UniProt P33261). The experiment can be described thus: Cytochrome P450 Family 2 Subfamily C Member 19 (CYP2C19) small molecule antagonists: luciferase reporter qHTS assay (AID 1671197). Further: nearly all actives have a fitted effect of over 65% in size. Further: potency means the concentration at half of the fitted maximal effect. The method, boiled down:
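Compounds were tested on CYP2C19 activity via proluciferin conversion to luciferin. The 37C, 1 h reaction followed NADPH addition; detection reagent stopped it.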

The target of experiment [7] is Cytochrome P450 2C9 (Homo sapiens) (UniProt P11712). Put plainly: Cytochrome P450 Family 2 Subfamily C Member 9 (CYP2C9) small molecule antagonists: luciferase reporter qHTS assay (AID 1671198). Further: nearly all actives have a fitted effect of over 50% in size. Further: potency means the concentration at half of the fitted maximal effect. The method, boiled down:
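Enzyme-substrate mix preincubated with compound 10 min at room temperature; reaction started with NADPH regeneration solution, 1 h 37C. Luminescent luciferin product read after 20 min detection reagent.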

Experiment [8] has as its target Cytochrome P450 1A2 (Homo sapiens) (UniProt P05177). The experiment can be described thus: Cytochrome P450 Family 1 Subfamily A Member 2 (CYP1A2) small molecule antagonists: luciferase reporter qHTS assay (AID 1671199). Further: nearly all actives have a fitted effect of over 50% in size. Further: potency means the concentration at half of the fitted maximal effect. The method, boiled down:
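Enzymatic CYP1A2 assay, human, luminescent: 10 min compound–enzyme–substrate preincubation, 1 h NADPH-dependent turnover, 20 min detection step, room temperature throughout. Reduced light indicates lower CYP1A2 activity.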

In experiment [9] the target is Cytochrome P450 3A4 (Homo sapiens) (UniProt P08684). Put plainly: Cytochrome P450 Family 3 Subfamily A Member 4 (CYP3A4) small molecule antagonists: luciferase reporter qHTS assay (AID 1671201). Further: nearly all actives have a fitted effect of over 50% in size. Further: potency means the concentration at half of the fitted maximal effect. The method, boiled down:
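Setup: enzyme-substrate mix, compound pin transfer, 10 min RT. Reaction: NADPH regeneration solution, 1 h RT. Readout: detection reagent stops turnover, luminescence measured after 20 min, expressed in relative luminescence units.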

Experiment [10] can be described thus: Human pregnane X receptor (PXR) small molecule agonists, qHTS cell viability counter screen (AID 1346977). The method, boiled down: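 Readout is CellTiter-Fluor fluorescence from PXR-Luc HepG2 cells. Plated cells rested 5hr, then were treated with compounds for 24hr at 37C and 5% CO2, with reagent present during the last hour.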
Experiment [11] is described as follows: Caspase-3/7 induction in HepG2 cells by small molecules, qHTS assay (AID 1346978). Further: on the % scale 0 is the no-effect control and ±100 the full control effect; nearly all actives have a fitted effect of over 15% in size. The method, boiled down:
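Caspase-3/7 induction was measured by Caspase-Glo 3/7 luminescence (30 min, room temperature) after a 17 hr compound exposure of wild-type HepG2 cells seeded at 2,000 per well and pre-incubated 5 hr.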

In experiment [12] the target is Voltage-gated inwardly rectifying potassium channel KCNH2 (Homo sapiens) (UniProt Q12809). The experiment can be described thus: Human Ether-a-go-go-Related Gene (hERG) channel small molecule antagonists: fluorescence cell-based qHTS assay (AID 1671200). Further: nearly all actives have a fitted effect of over 50% in size. Further: potency means the concentration at half of the fitted maximal effect. The method, boiled down: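 Measured: Tl+ flux via fluorescence (480/540 nm) in hERG-expressing U2OS cells after 1 h dye loading at room temperature.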
Sequence of Voltage-gated inwardly rectifying potassium channel KCNH2 (Homo sapiens) (Q12809 whole entry, looked up): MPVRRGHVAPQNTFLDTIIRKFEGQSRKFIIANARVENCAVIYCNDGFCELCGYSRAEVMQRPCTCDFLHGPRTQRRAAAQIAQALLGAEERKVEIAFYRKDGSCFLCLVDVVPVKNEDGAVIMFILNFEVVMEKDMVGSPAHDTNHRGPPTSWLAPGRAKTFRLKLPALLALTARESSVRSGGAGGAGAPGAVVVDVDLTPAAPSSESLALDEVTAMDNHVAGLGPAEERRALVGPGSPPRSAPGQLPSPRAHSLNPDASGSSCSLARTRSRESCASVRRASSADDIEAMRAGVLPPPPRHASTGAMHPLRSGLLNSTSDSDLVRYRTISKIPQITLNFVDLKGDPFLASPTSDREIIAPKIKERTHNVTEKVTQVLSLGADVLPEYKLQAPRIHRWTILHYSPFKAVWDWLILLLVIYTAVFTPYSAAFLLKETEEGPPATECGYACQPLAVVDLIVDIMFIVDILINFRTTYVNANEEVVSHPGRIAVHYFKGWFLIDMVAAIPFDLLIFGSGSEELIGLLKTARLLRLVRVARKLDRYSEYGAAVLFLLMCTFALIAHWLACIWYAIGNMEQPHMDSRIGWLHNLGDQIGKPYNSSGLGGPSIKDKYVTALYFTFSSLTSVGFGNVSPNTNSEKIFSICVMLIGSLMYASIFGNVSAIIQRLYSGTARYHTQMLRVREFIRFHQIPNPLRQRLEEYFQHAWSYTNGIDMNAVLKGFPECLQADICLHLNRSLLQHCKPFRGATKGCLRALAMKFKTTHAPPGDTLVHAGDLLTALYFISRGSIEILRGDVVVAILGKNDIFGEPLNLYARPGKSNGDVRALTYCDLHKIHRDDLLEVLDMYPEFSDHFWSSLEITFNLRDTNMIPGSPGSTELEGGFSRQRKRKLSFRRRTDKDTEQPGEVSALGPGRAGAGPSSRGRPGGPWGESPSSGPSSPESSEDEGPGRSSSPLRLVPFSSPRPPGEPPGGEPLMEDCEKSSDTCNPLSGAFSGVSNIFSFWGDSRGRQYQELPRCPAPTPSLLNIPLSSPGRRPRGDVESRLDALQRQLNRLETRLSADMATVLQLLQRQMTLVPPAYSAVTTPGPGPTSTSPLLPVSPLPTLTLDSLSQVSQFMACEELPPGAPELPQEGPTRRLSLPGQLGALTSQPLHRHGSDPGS

For experiment [13], the target named is Nuclear receptor subfamily 1 group I member 2 (Rattus norvegicus) (UniProt Q9R1A7). The experiment can be described thus: Rat pregnane X receptor (rPXR) activation by small molecules, qHTS assay (AID 1346983). Further: on the % scale 0 is the no-effect control and ±100 the full control effect; nearly all actives have a fitted effect of over 20% in size. As to conditions: rPXR luciferase reporter cells, One-Glo luminescence, 24 h; max activation: active compounds read high. The method, boiled down: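 Luminescent readout (One-Glo luciferase, 30 min room temperature) followed 24 hr compound treatment at 37 C of rPXR cells plated 2,000 per well and preincubated 5hr; qHTS format with compounds delivered in DMSO.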
Sequence of Nuclear receptor subfamily 1 group I member 2 (Rattus norvegicus) (Q9R1A7 whole entry, looked up): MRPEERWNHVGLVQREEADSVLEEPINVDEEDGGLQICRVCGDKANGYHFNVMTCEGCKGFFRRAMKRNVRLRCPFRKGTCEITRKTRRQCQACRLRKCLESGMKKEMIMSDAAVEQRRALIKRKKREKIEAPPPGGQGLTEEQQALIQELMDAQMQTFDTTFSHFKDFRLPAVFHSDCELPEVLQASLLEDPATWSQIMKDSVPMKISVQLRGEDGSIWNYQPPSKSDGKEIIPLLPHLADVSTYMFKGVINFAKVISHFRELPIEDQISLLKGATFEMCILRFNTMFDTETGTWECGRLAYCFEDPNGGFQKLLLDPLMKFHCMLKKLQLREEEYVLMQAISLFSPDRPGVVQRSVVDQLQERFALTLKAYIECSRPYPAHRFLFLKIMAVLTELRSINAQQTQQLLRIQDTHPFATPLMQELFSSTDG

Experiment [14] concerns the target Nuclear receptor subfamily 1 group I member 2 (Homo sapiens) (UniProt O75469). Put plainly: CYP3A4 induction through human pregnane X receptor (PXR) by small molecules, qHTS assay (AID 1346984). Further: potency means the concentration at half of the fitted maximal effect; nearly all actives have a fitted effect of over 40% in size. The method, boiled down: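 Readings come from a luciferase reporter: DPX-2 cells, which are HepG2 cotransfected with PXR and a CYP3A4-promoter construct, were exposed to test compounds for 24 h at 37C before One-Glo detection.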

For experiment [15] the target is unchanged. Put plainly: Human pregnane X receptor (PXR) activation by small molecules, qHTS assay (AID 1346985). Further: on the % scale 0 is the no-effect control and ±100 the full control effect; nearly all actives have a fitted effect of over 40% in size. The method, boiled down: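 DPX-2 cells (HepG2 co-transfected with a PXR response element and a CYP3A4-promoter luciferase construct) were seeded at 2,000 per well, rested 5 hr at 37C, then exposed to DMSO-dissolved compounds for 24 hr. Activation was read as luciferase luminescence.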

Values without a mark were called inactive. Inconclusive results are not listed. Activity calls are given as the source filed them. The call rests on the fitted dose curve; in most records, active means well fitted curve in the direction sought with a large enough effect in the repeat runs; inconclusive means weak or mixed curves; inactive means no such curve, though single readings can be large; an effect the other way counts as inactive or inconclusive.

In PubChem BioAssay (Tox21) one finds Potency and max activation data, which are given here for 18 molecules.

Sequence of Nuclear receptor subfamily 1 group I member 2 (Homo sapiens) (O75469 whole entry, looked up): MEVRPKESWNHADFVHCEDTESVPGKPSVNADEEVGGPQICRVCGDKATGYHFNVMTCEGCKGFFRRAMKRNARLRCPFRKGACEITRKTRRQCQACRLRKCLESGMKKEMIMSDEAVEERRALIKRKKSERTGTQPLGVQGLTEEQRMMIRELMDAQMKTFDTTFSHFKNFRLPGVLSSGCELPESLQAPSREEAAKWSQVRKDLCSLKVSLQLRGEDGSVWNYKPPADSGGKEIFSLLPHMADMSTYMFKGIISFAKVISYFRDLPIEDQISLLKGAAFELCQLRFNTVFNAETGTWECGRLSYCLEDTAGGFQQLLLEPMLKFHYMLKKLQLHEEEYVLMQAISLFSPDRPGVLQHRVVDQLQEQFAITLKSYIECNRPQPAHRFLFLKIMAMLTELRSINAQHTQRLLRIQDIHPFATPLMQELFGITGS
Sequence of Cytochrome P450 3A4 (Homo sapiens) (P08684 whole entry, looked up): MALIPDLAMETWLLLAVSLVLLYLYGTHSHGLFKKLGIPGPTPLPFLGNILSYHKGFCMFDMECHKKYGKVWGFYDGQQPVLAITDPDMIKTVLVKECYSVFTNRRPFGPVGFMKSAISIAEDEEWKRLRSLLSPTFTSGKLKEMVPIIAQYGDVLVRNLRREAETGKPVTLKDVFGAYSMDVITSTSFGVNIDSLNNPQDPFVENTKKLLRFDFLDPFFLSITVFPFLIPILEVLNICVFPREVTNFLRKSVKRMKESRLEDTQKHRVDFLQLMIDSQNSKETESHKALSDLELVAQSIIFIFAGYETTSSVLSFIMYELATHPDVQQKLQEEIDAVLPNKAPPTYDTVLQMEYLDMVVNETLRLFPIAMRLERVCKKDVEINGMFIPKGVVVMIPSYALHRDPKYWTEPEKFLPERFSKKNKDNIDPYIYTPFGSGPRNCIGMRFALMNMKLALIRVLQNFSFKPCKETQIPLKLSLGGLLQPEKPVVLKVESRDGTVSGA
Sequence of Cytochrome P450 2D6 (Homo sapiens) (P10635 whole entry, looked up): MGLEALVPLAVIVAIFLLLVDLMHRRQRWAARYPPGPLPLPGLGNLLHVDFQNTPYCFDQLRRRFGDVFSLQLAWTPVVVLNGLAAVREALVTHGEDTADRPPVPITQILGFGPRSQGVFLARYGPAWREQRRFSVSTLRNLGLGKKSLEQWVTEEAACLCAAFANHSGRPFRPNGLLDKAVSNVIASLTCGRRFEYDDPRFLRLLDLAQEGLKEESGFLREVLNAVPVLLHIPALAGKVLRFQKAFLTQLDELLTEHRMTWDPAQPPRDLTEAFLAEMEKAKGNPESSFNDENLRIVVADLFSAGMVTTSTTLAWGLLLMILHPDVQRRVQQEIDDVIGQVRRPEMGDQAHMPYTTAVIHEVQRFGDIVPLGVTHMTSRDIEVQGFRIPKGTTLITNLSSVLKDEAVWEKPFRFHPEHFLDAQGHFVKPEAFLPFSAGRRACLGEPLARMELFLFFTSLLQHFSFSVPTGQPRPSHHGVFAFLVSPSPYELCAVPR
Sequence of Cytochrome P450 2C19 (Homo sapiens) (P33261 whole entry, looked up): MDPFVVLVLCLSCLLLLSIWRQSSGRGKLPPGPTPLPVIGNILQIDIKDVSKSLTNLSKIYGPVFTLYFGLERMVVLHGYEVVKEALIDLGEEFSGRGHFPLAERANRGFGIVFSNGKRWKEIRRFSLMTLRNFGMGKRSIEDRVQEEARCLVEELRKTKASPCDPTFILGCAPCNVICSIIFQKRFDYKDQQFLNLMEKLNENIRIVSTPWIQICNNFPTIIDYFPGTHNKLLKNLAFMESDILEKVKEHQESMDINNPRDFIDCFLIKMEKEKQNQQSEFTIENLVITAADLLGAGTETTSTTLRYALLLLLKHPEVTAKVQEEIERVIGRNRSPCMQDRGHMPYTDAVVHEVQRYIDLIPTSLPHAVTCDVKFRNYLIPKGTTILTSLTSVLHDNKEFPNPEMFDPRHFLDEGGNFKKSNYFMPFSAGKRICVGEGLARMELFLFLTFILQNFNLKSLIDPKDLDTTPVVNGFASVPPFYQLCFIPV
Sequence of Cytochrome P450 1A2 (Homo sapiens) (P05177 whole entry, looked up): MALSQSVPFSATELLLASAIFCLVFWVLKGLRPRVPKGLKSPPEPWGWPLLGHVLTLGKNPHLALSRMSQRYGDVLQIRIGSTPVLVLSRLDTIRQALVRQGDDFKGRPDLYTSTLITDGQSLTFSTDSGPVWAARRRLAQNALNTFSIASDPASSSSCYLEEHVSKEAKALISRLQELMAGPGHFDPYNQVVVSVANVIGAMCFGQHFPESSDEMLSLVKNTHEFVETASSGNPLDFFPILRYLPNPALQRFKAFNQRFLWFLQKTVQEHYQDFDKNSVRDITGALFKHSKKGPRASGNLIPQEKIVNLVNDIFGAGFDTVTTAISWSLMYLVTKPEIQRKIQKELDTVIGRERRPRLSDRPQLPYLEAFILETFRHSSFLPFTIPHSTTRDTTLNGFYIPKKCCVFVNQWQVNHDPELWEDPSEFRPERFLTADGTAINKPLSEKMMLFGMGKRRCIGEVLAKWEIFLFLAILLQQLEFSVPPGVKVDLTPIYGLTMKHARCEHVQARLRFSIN
Sequence of Cytochrome P450 2C9 (Homo sapiens) (P11712 whole entry, looked up): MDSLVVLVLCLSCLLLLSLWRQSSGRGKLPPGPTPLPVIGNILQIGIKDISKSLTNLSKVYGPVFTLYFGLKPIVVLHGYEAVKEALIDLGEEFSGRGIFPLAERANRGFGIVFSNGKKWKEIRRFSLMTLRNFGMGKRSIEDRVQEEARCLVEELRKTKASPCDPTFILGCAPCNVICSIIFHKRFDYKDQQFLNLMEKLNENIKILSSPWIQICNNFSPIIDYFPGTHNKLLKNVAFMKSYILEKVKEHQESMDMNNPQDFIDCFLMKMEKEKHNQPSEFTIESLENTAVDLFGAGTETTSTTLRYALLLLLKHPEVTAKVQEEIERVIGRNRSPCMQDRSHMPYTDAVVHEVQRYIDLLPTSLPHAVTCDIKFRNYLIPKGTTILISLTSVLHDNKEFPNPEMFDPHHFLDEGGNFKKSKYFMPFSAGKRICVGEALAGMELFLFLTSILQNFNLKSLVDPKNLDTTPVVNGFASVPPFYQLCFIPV

For the molecule `N#CCCCC(C#N)CCC#N` (centres undefined), the Potency entry in [1], in experiment [2], in [3], in [4], in experiment [5] and in experiment [6] was “inactive” in each case. Further, the Potency result in experiment [8] and in [9] was “inactive” each time. In addition, the Potency in experiment [7] was 39.9 µM (active).

For the molecule `O=C1C=CCCC1`, the Potency entry in [10], in [11], in [1], in experiment [2], in experiment [3] and in experiment [4] was “inactive” throughout. The Potency entry in experiment [5], in [6], in experiment [7], in experiment [8], in experiment [12] and in [9] was “inactive” each time.

Consider `O=Cc1ccc([N+](=O)[O-])cc1`, for which the Potency result in experiment [10], in experiment [1], in experiment [2], in experiment [3] and in experiment [12] was “inactive” each time.

On to `CNc1ccccc1`, for which the Potency result in experiment [10], in [11], in [1], in experiment [2], in [3] and in experiment [4] was “inactive” in each case. Besides, the Potency result in [5], in experiment [8], in [12] and in experiment [9] was “inactive” each time. The Potency in experiment [6] is 31.7 µM (active).

Regarding `CC(C(=O)O)c1ccc(/C=C2\CCCCC2=O)cc1` (centres undefined), the Potency result in experiment [10], in experiment [11], in experiment [1], in [2], in experiment [3] and in [7] was “inactive” in each case. Besides, the Potency entry in [8], in experiment [12] and in experiment [9] was “inactive” in each case.

For the molecule `CC(=O)CC/C=C(\C)CC/C=C(\C)CC/C=C(\C)CCC=C(C)C`, the Potency result in [10], in experiment [11], in experiment [1], in experiment [2], in [3] and in experiment [5] was “inactive” each time. Besides, the Potency in experiment [4] was 23.7 µM (active); in experiment [7] it was 30.9 µM (active).

`O=C1c2ccccc2C(=O)c2c1ccc(O)c2O`: the Potency entry in experiment [11], in [2], in experiment [4], in experiment [15], in [6] and in experiment [9] was “inactive” each time. Moreover, the Potency in experiment [1] is 23.7 µM (active); in experiment [14], 14.1 µM (active); in [8], 25.7 µM (active). For the same molecule, the max activation in experiment [13] was 0.447%.

In the case of `Cc1ccc(NC(=O)c2ccc(CN3CCN(C)CC3)cc2)cc1Nc1nccc(-c2cccnc2)n1`, the Potency result in experiment [11], in [2], in experiment [5], in [6], in experiment [7] and in [8] was “inactive” in each case. Further, the Potency in [1] was 23.7 µM (active). In addition, the max activation in experiment [13] was -10.6%.

As to `N#C[C@@H]1CC(F)(F)CN1C(=O)CNC1CC2CCC(C1)N2c1ncccn1` (some centres undefined), the Potency result in experiment [11], in experiment [1], in [2], in experiment [3], in experiment [4] and in experiment [8] was “inactive” in each case. For the same molecule, the Potency entry in [12] is “inactive”. In addition, the results for the Potency in experiment [5], in experiment [6] and in experiment [7] were 12.6 µM (active), 71 µM (active) and 35.6 µM (active), respectively.

Regarding `CC(=O)c1cccnc1`, the Potency entry in [10], in experiment [1], in [2], in [3], in experiment [4] and in [5] was “inactive” throughout. Also, the Potency result in experiment [6], in experiment [7], in experiment [8], in [12] and in [9] was “inactive” in each case.

Regarding `CC1(C)C(=O)NC(=O)N1CO`, the Potency result in experiment [10], in experiment [11], in experiment [1], in experiment [2], in [3] and in experiment [4] was “inactive” in each case. Moreover, the Potency result in experiment [5], in experiment [7], in experiment [8] and in experiment [9] was “inactive” throughout.

For `Cc1nc2sccn2c(=O)c1CCN1CCC(=C(c2ccc(F)cc2)c2ccc(F)cc2)CC1`, the Potency entry in experiment [11], in experiment [1], in experiment [2], in experiment [3], in experiment [4] and in experiment [8] was “inactive” in each case. Also, the Potency entry in experiment [9] was “inactive”. The Potency in [5] is 15.5 µM (active); in [12] it was 0.213 µM (active).

In the case of `O=[N+]([O-])c1cccc(I)c1`, the Potency result in [10], in experiment [11], in experiment [1], in experiment [2], in [3] and in experiment [4] was “inactive” each time. For the same molecule, the Potency result in experiment [5], in experiment [6], in experiment [7], in experiment [12] and in experiment [9] was “inactive” each time. The Potency in [8] was 31.6 µM (active).

For the molecule `CC(CC(C#N)(c1ccccc1)C(C)C)N(C)C` (centres undefined), the Potency entry in [10], in [11], in [1], in experiment [2], in [3] and in [4] was “inactive” throughout. Moreover, the Potency result in experiment [6], in experiment [7], in experiment [8] and in [12] was “inactive” each time. For the same molecule, the Potency in experiment [5] was 15.5 µM (active); in experiment [9], 6.92 µM (active).

In the case of `COc1ccc(/C(C)=C/C(=O)O)c(OC)c1`, the Potency result in [11], in experiment [1], in experiment [2], in experiment [3], in experiment [4] and in [5] was “inactive” in each case. The Potency result in experiment [6], in experiment [7], in experiment [8], in experiment [12] and in [9] was “inactive” throughout.

Regarding `CC(C)(C)N`, the Potency result in [10], in [1], in experiment [2], in experiment [3], in experiment [4] and in experiment [5] was “inactive” in each case. Moreover, the Potency entry in experiment [7], in [8], in experiment [12] and in [9] was “inactive” throughout.

For the molecule `Nc1ccc(F)cc1F`, the Potency result in experiment [10], in experiment [11], in experiment [1], in experiment [2], in [3] and in [4] was “inactive” in each case. Also, the Potency entry in experiment [5], in experiment [7], in [8], in [12] and in experiment [9] was “inactive” each time.

In the case of `CCCCOC(=O)CC#N`, the Potency result in experiment [10], in experiment [11], in experiment [1], in experiment [2], in experiment [3] and in experiment [4] was “inactive” throughout. For the same molecule, the Potency result in experiment [9] is “inactive”. For the same molecule, the Potency in [5] is 5.27 µM (active); in experiment [6], 7.44 µM (active); in experiment [7], 7.44 µM (active); in [8], 7.44 µM (active).
